Hits are enriched below; roughly 11% of the tested compounds scored in any of these assays.
HEK cytotox: Cytotoxic Profiling in HEK 293 Cell Line of Diverse Libraries Using Quantitative High-Throughput Screening; 94,000 tested, 6.6% active; HEK 293 viability, ATP luminescence (CellTiter-Glo), 48-72 h; Potency, µM (top dose mostly 115 µM), without a hit: top-dose activity change, negative = cytotoxicity, hits mostly inhibitors; also: nearly all actives have a fitted effect of over 60% in size
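ATP-coupled CellTiter-Glo luminescence served as viability read-out, recorded 10 min after reagent addition at room temperature. HEK 293 cells, 250 cells/well, had been incubated with pintool-transferred compound for 48 or 72 hr at 37 degree Celsius.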
hNpr1 antagonist: Natriuretic polypeptide receptor (hNpr1) antagonism - Primary qHTS. AID 1347048, 2019. HEK293 hNpr1 GloSensor cGMP, ANP-stimulated luminescence. 76,000 tested, 1.6% active. Potency, µM (titrated, usually from 46.3 µM), inactives show at the highest dose activity change, negative = inhibition, most hits filed as inhibitors. Atrial natriuretic peptide receptor 1 (Homo sapiens), P16066; calls by dose curve; also: nearly all actives have a fitted effect of over 60% in size
Target sequence (P16066 whole entry, looked up): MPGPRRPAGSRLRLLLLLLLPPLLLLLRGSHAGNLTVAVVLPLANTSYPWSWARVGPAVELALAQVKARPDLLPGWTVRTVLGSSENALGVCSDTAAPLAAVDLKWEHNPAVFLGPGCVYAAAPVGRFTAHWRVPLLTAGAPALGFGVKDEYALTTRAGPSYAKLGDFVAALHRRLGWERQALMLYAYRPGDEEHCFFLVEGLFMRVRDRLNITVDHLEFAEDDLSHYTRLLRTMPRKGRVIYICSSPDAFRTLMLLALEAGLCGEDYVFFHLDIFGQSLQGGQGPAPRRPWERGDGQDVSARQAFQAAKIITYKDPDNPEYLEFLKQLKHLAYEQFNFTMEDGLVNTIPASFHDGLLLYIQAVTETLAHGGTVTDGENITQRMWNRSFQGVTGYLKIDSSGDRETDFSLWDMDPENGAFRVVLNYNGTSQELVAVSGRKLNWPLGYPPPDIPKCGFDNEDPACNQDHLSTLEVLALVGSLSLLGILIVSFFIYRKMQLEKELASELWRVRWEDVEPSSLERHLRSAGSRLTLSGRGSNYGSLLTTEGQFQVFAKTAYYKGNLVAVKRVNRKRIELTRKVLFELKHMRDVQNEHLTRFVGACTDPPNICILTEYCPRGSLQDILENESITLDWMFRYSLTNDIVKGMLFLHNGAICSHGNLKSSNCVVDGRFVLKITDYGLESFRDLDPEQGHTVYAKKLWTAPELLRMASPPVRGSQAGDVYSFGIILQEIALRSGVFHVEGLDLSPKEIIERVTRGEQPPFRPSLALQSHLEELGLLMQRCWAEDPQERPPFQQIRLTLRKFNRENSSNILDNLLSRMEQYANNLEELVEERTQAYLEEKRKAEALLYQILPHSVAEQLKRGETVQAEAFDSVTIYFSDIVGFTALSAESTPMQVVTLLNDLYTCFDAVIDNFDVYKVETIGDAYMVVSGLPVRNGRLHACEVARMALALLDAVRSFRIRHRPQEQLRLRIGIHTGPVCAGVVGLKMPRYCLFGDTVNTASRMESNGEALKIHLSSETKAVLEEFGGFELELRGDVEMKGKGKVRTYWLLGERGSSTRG
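HEK293 cells stably expressing human Npr1 and cGMP GloSensor pGS-40F, loaded 2 h with 2% GloSensor reagent, given compound 30 min at room temperature. Luminescence read before and 20 min after 0.1 nM hNppA.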
3T3 cytotox: Cytotoxic Profiling in NIH 3T3 Cell Line of Diverse Libraries Using Quantitative High-Throughput Screening | Potency, µM (highest dose often 96.7 µM), inactives show top-dose activity change, negative = cytotoxicity, actives largely listed as inhibitors | 94,000 tested, 4.3% active | AID 1345082, 2018 | NIH 3T3 viability, CellTiter-Glo ATP luminescence, 48-72 h; also: nearly all actives have a fitted effect of over 55% in size
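Viability of NIH 3T3 cells after 48 or 72 hr compound treatment at 37 °C was assessed by CellTiter-Glo, with luminescence imaged following a 10 min room-temperature step.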
Luciferase inh: Firefly luciferase inhibition profiling of diverse chemical library using quantitative high-throughput screening | 76,000 tested, 2.5% active | AID 1347043, 2019 | purified P. pyralis luciferase, luminescence, biochemical | Luciferin 4-monooxygenase (Photinus pyralis), P08659 | Potency, µM (doses to about 115 µM), most hits filed as inhibitors; also: nearly all actives have a fitted effect of over 65% in size
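Inhibitors were tested against purified firefly luciferase in a biochemical, low-substrate format (both substrates at 10uM) and luminescence measured with a CCD imager.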
* marks the source's active call; other numbers are inactive results; [ ] = dose if it differs, or a comment. Unless noted, calls follow the shape of the dose curve; as a rule, active = well fitted curve in the direction sought with a large enough effect; inconclusive = small, poorly fitted or top-dose-only effect, or another doubt; inactive = no such curve, though single readings can be large; an effect the other way counts as inactive or inconclusive. % is scaled to controls: 0 for no effect and ±100 for the full control effect; potency is read from the fitted curve at half-maximal effect.

For O=C(C[C@@H]1CCNC[C@@H]1Cc1cc(COc2ccccc2)on1)NCc1ccccc1 the results were HEK cytotox 79µM*, hNpr1 antagonist -26%[70.6 µM], 3T3 cytotox inconclusive and Luciferase inh inactive.
O=[S+]1([O-])NCC2(CCN(CC3CCCCC3)CC2)Oc2ncccc21 was read as HEK cytotox inactive and 3T3 cytotox inactive.
For COC(=O)CNC(=O)C1CCCN(Cc2cccc(-c3cccs3)c2)C1 (stereo unspecified) the results were HEK cytotox -11% and 3T3 cytotox inconclusive.
For CCOC(=O)c1cccc(NC(=O)N2CC[C@@H](CC(=O)N[C@@H](CO)CC(C)C)[C@@H](CC)C2)c1 the results were HEK cytotox inactive, hNpr1 antagonist 0%, 3T3 cytotox inconclusive and Luciferase inh inactive.
For O=C(NC1CCCN(c2ccnc3ccnn23)C1)c1ccc(C(F)(F)F)cc1 (stereo unspecified) the results were HEK cytotox 28µM* and 3T3 cytotox inconclusive.
For CCC1Oc2ccc(NC(=O)COC)cc2CN(Cc2ccc(F)cc2)C1=O (stereo unspecified) the results were HEK cytotox inconclusive, hNpr1 antagonist 0%, 3T3 cytotox -22% and Luciferase inh inactive.
`Cc1ccc(-c2c(C(=O)NCc3cccc(C(F)(F)F)c3)nc3sccn23)cc1` gave HEK cytotox 22µM* and 3T3 cytotox inconclusive.
`N#Cc1ccc(C(=O)N2CCC(Cc3nc(-c4ccncc4)n[nH]3)C2)cc1` (stereo unspecified) gave HEK cytotox 3%, hNpr1 antagonist -2%, 3T3 cytotox -25% and Luciferase inh inactive.
`O=C(NC1CC1)c1cc(-c2cccc(C(F)(F)F)c2)c2cccn2n1` gave HEK cytotox 35µM* and 3T3 cytotox inconclusive.
`COc1ccc(Cl)cc1-c1cc2c(cn1)CN(Cc1cccnc1)CCN2` gave HEK cytotox inconclusive, hNpr1 antagonist -6%[70.6 µM], 3T3 cytotox inconclusive and Luciferase inh inactive.
Screening O=C1COCC2(CN1Cc1cccc(OC(F)(F)F)c1)CN(c1ccccc1F)C2 returned HEK cytotox 89µM*, hNpr1 antagonist 0%[70.6 µM], 3T3 cytotox 89µM* and Luciferase inh inactive.
For COC(=O)CNC(=O)c1cc(-c2ccc(Cl)nc2)nc2c1cnn2C the results were HEK cytotox -4% and 3T3 cytotox 32µM*.
Screening COc1cccc(CN2CCCC(COc3ccccc3C(=O)NC(C)C)C2)n1 (stereo unspecified) returned HEK cytotox -15%, hNpr1 antagonist -14%, 3T3 cytotox 0% and Luciferase inh inactive.
For COc1ccc(-c2cc(C(=O)NCC(F)(F)F)c3c(C4CCNC4)nn(C)c3n2)cc1 (stereo unspecified) the results were HEK cytotox 79µM* and 3T3 cytotox inconclusive.
`CCOCCCNC(=O)C1CCN(C(=O)c2ccc(-c3cncnc3)cc2)CC1` gave HEK cytotox inactive and 3T3 cytotox -2%.
Screening Cc1ccc(C(=O)N2CCN(c3nccc(Nc4ccccc4Cl)n3)CC2)cc1 returned HEK cytotox 22µM* and 3T3 cytotox inconclusive.
COc1cc(CN2CCCC3(Cc4ccccc4CNC3=O)C2)cc(OC)c1 (stereo unspecified) was read as HEK cytotox inconclusive and 3T3 cytotox -28%.
`COc1ccc(N2CC(c3noc(-c4ccccc4F)n3)CC2=O)cc1OC` (stereo unspecified) gave HEK cytotox -3%, hNpr1 antagonist 0%, 3T3 cytotox -15% and Luciferase inh inactive.
Screening O=C(Cc1c[nH]c2ncc(-c3cccnc3)cc12)Nc1ccc(C(F)(F)F)cc1 returned HEK cytotox inconclusive, hNpr1 antagonist inconclusive, 3T3 cytotox inconclusive and Luciferase inh inactive.
For Cc1ccc(CC(=O)N2CCC3(C2)C(=O)N(C)c2ccccc23)cc1 (stereo unspecified) the results were HEK cytotox -12%, hNpr1 antagonist -2%, 3T3 cytotox inconclusive and Luciferase inh inactive.
`O=C(c1nnc(COc2ccc(OC(F)(F)F)cc2)n1-c1ccccc1)N1CCC[C@@H]1C(c1ccccc1)c1ccccc1` gave HEK cytotox inconclusive, hNpr1 antagonist 4%, 3T3 cytotox 4.5µM* and Luciferase inh inactive.
Cn1cc(-c2cnc3[nH]cc(CC(=O)NCc4cccc(F)c4)c3c2)cn1 was read as HEK cytotox inconclusive, hNpr1 antagonist -1%[70.6 µM], 3T3 cytotox 25µM* and Luciferase inh inactive.
Screening CCCNC(=O)[C@@H]1Cc2cn(Cc3c(C)noc3C)c3cccc(c23)[C@H](CC(C)C)N1 returned HEK cytotox 25µM*, hNpr1 antagonist -2%[70.6 µM], 3T3 cytotox 71µM* and Luciferase inh inactive.
Cc1ccc(Br)c(C(=O)N2CCCC3(CNc4ncccc4[S+](=O)([O-])N3)C2)c1 (stereo unspecified) was read as HEK cytotox -17% and 3T3 cytotox -28%.
O=C(NC1C=CS(=O)(=O)C1)c1ccc2nc(-c3ccc(F)cc3)cn2c1 (stereo unspecified) was read as HEK cytotox 45µM*, hNpr1 antagonist 4%, 3T3 cytotox inconclusive and Luciferase inh 40µM*.
`c1ccc2c(c1)COC1(CCNC1)CN2CC1CCCC1` (stereo unspecified) gave HEK cytotox 50µM* and 3T3 cytotox 35µM*.
Screening c1ccc2c(c1)CC(N1CCC(CN(CCCn3cccn3)CC3CCCO3)CC1)C2 (stereo unspecified) returned HEK cytotox inconclusive, hNpr1 antagonist -2%, 3T3 cytotox -23% and Luciferase inh inactive.
`O=C(NC1CCN(c2nc3ncccc3o2)C1)c1ccc(C(F)(F)F)cc1` (stereo unspecified) gave HEK cytotox 0% and 3T3 cytotox -12%.
For O=C(c1ccc(Cl)cc1)N1CCC2(CC1)CC(c1cccc(C(F)(F)F)c1)=NO2 the results were HEK cytotox 32µM* and 3T3 cytotox inconclusive.
`COCC(=O)N1CCN(C(=O)c2cccc(-c3ccccn3)c2)CC1` gave HEK cytotox -14% and 3T3 cytotox -17%.

Source: PubChem BioAssay
